Each structure is given as a SMILES string. Compounds without any hit were thinned out: in the full panel of roughly 79,000, 15% have a hit. Active and inactive are the calls of the source. Rule as the data show it: active = growth inhibition above about 70%; inactive = the rest.

This assay is described as follows: NCI Yeast Anticancer Drug Screen. Data for the sgs1 mgt1 strain (AID 161).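 Also: 0% = growth of cultures given vehicle only.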 Particulars: S. cerevisiae sgs1 mgt1 strain, at 50.0 µM, hits give high values. The essentials:
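Compounds are added to genetically altered yeast, and growth is compared with cultures given vehicle alone to give percent inhibition.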
Turning to `CC1(CCOCc2ccccc2)NC(=O)N(CCC#N)C1=O` (stereo not given), the growth inhibition was -4.6% (inactive).

For `CC(C)CC(O)CC(C)C`, the growth inhibition was -0.75% (inactive).

For the molecule `CC1(C)CC2=C(Sc3ccccc3N2)C(=O)C1C(=O)C(=O)Nc1cc(Cl)ccc1Cl` (stereo not given), the growth inhibition was -6.85% (inactive).

Take `Brc1cc2c(cc1CC1CCCCO1)OCO2` (stereo not given): the growth inhibition was 1.4% (inactive).

As to `COc1ncc(/C=C2\OC(=O)c3ccccc32)c(OC)n1`, the growth inhibition is 19.9% (inactive).

Take `CCCCOCCOCCOC(=O)C(C)O` (stereo not given): the growth inhibition is -3.95% (inactive).

Take `Cn1c(-c2ccccc2)cc(=O)cc1-c1ccccc1`: the growth inhibition is -10.2% (inactive).

In the case of `COc1cc(/C=N\N=C(/C)c2ccc(C)cc2C)cc(OC)c1OC`, the growth inhibition was 24.8% (inactive).

As to `CNN=C(C)C`, the growth inhibition is -3.4% (inactive).

For the molecule `CC(N)C(C)(C)O` (stereo not given), the growth inhibition was 1.7% (inactive).

As to `OC(c1ccccc1)(c1ccccc1)c1ccccc1CNc1ccccc1`, the growth inhibition was 26.2% (inactive).

For `O=C(O)/C(=C\c1ccncc1)c1cccc2ccccc12`, the growth inhibition is -37.4% (inactive).

As for `CC(=O)OCC(OC(C)=O)C(OC1OC(COC(C)=O)C(OC(C)=O)C(OC(C)=O)C1OC(C)=O)C(OC(C)=O)c1cnn(-c2ccccc2)n1` (stereo not given), the growth inhibition is -8.15% (inactive).

With `Cc1cccc(C)c1/[N+]([O-])=C/c1cccc([N+](=O)[O-])c1`, the growth inhibition was -3.3% (inactive).

For `CCCC(O)C(C)C(C)O` (stereo not given), the growth inhibition is -17.4% (inactive).

With `Nc1ccc(S(=O)(=O)Nc2nccs2)cc1`, the growth inhibition was -3.7% (inactive).

As to `COc1ccc(C2c3cc4c(cc3OC(C)(OC)C2C)OCO4)cc1` (stereo not given), the growth inhibition is -3.25% (inactive).

As for `COc1ccc(OC)c(NC(=O)Nc2ccc(I)cc2)c1`, the growth inhibition was 33.9% (inactive).

Turning to `COc1cccc(/C=N\c2nc(-c3ccccc3Cl)cs2)c1O`, the growth inhibition is 32.4% (inactive).

As for `COc1ccc(N2C(=O)c3c(C)ccc(C)c3C2=O)cc1`, the growth inhibition was 19.9% (inactive).

Consider `CS(=O)(=O)OCC1NC(=O)C(COS(C)(=O)=O)NC1=O` (stereo not given), for which the growth inhibition was -3.15% (inactive).

Take `COC(=O)/C(=N\O)C(C(=O)C=C(C)C)C(=O)C(=O)Nc1ccccc1C` (stereo not given): the growth inhibition is -8.35% (inactive).

Turning to `COc1cc2c(cc1O)C(=O)CCCC2`, the growth inhibition was -17.8% (inactive).

On to `COc1ccc(-c2cc(-c3ccccc3)n(C3OC(COC(C)=O)C(OC(C)=O)C(OC(C)=O)C3OC(C)=O)c(=S)c2C#N)cc1` (stereo not given), for which the growth inhibition was -8.6% (inactive).

As to `CCOC(=O)c1n[nH]c(=S)[nH]c1=O`, the growth inhibition was -3.05% (inactive).

As to `O=[N+]([O-])c1ccc(/C=N\NC(=S)Nc2ccc3cn[nH]c3c2)cc1`, the growth inhibition is 7.6% (inactive).

Consider `N=C(N)c1ccc(NC(=O)c2ccc(C(=O)Nc3ccc(C(=N)N)cc3)c(N)c2)cc1`, for which the growth inhibition was -7.6% (inactive).

For `O=C(CC(=O)N1N=C(N(c2ccccc2)c2ccccc2)CC1c1ccccc1)Nc1ccccc1` (stereo not given), the growth inhibition is -2.1% (inactive).

For `Cc1ccc2[nH]c(=S)n(CCc3ccccc3)c(=O)c2c1`, the growth inhibition was 29.9% (inactive).

`CCOc1ccc(N=Nc2c(O)n(-c3ccc(Br)cc3)c(=S)n(-c3ccc(OC)cc3)c2=O)cc1`: the growth inhibition was -9.1% (inactive).

Consider `CCCCCCC#CC(=O)OCCCC`, for which the growth inhibition was 6.05% (inactive).

Regarding `Clc1cccc2[nH]ccc12`, the growth inhibition was -23.9% (inactive).

As to `COc1ccc(C(=O)N/N=C/c2c(C)n(C)n(-c3ccccc3)c2=O)cc1`, the growth inhibition is -61.2% (inactive).

On to `O/N=C(\CC(O)(C(F)(F)F)C(F)(F)F)c1cccs1`, for which the growth inhibition was 45.6% (inactive).

On to `Cc1cc2c3c(c1)CCCN3CCC2`, for which the growth inhibition is -9.85% (inactive).

As for `CCC1(C#N)OC1C` (stereo not given), the growth inhibition was 23.1% (inactive).

For the molecule `CCCC(=O)Nc1ccccc1OC`, the growth inhibition is 9.2% (inactive).

Turning to `C(CCN1CN(CCCCN2CCOCC2)CN(CCCCN2CCOCC2)C1)CN1CCOCC1`, the growth inhibition was 10.4% (inactive).

Regarding `C/C(CC(=O)Nc1ccc(Cl)cc1)=N\NC(N)=S`, the growth inhibition was 9.6% (inactive).

Regarding `CCCCCCC(C#N)(CCN(C)C)c1ccccc1` (stereo not given), the growth inhibition was 14.3% (inactive).
